Test results from the supplement of paper PMC7411054.

What was measured:
Conditions in all cases: treatment time: 24 h
A549-ACTB-RAB5A [1] = assay: lowest phenotypically active concentration; higher = less potent
Method in brief: (§1)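 After 24 h at 0.3, 1, 3 or 9 µM, with four wells per treatment, fifteen gene-edited A549, HepG2 and WPMY1 reporter lines carrying BFP, GFP and RFP/FusionRed were imaged live. Each well's live-cell features were expressed relative to solvent control wells. Deviation required ≥3 of 4 wells past the 95th percentile of control Euclidean distances, and reproducibility a median replicate Pearson correlation over the 95th percentile of non-replicates. Phenotypic activity rested on both.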

A549-CANX-COX4 [2] = assay: as above
Method in brief: as §1

A549-GM130-SQSTM1 [3] = assay: as above
Method in brief: as §1

A549-TP53BP1-CLTA [4] = assay: as above
Method in brief: as §1

A549-TUBA1B-RELA [5] = assay: as above
Method in brief: as §1

HepG2-GM130-SQSTM1 [6] = assay: as above
Method in brief: as §1

A549-ACTB-RAB5A [7] = assay: phenotypically active (imaging signature differs from DMSO and reproducible) at any of 0.3-9 uM (binary (1 = active, 0 = inactive)); higher = active
Method in brief: as §1

A549-CANX-COX4 [8] = assay: as above
Method in brief: as §1

A549-GM130-SQSTM1 [9] = assay: as above
Method in brief: as §1

A549-TP53BP1-CLTA [10] = assay: as above
Method in brief: as §1

A549-TUBA1B-RELA [11] = assay: as above
Method in brief: as §1

HepG2-ACTB-RAB5A = assay: as above
Method in brief: as §1

HepG2-CANX-COX4 = assay: as above
Method in brief: as §1

HepG2-GM130-SQSTM1 [12] = assay: as above
Method in brief: as §1

HepG2-TP53BP1-CLTA = assay: as above
Method in brief: as §1

HepG2-TUBA1B-RELA = assay: as above
Method in brief: as §1

WPMY1-CANX-COX4 = assay: as above
Method in brief: as §1

WPMY1-GM130-SQSTM1 = assay: as above
Method in brief: as §1

WPMY1-TP53BP1-CLTA = assay: as above
Method in brief: as §1

WPMY1-TUBA1B-RELA = assay: as above
Method in brief: as §1

CC[C@@H](N)CNc1ccnc(-c2cc(-c3cnn(C)c3)ccc2O)n1
lowest phenotypically active concentration (A549-ACTB-RAB5A [1]): 1 µM | lowest phenotypically active concentration (A549-CANX-COX4 [2]): 3 µM | lowest phenotypically active concentration (A549-GM130-SQSTM1 [3]): 1 µM | lowest phenotypically active concentration (A549-TP53BP1-CLTA [4]): 1 µM | lowest phenotypically active concentration (A549-TUBA1B-RELA [5]): 1 µM | lowest phenotypically active concentration (HepG2-GM130-SQSTM1 [6]): 1 µM | phenotypically active (A549-ACTB-RAB5A [7]): 1 (active) | phenotypically active (A549-CANX-COX4 [8]): 1 (active) | phenotypically active (A549-GM130-SQSTM1 [9]): 1 (active) | phenotypically active (A549-TP53BP1-CLTA [10]): 1 (active) | phenotypically active (A549-TUBA1B-RELA [11]): 1 (active) | phenotypically active (HepG2-ACTB-RAB5A): 1 (active) | phenotypically active (HepG2-CANX-COX4): 1 (active) | phenotypically active (HepG2-GM130-SQSTM1 [12]): 1 (active) | phenotypically active (HepG2-TP53BP1-CLTA): 1 (active) | phenotypically active (HepG2-TUBA1B-RELA): 1 (active) | phenotypically active (WPMY1-CANX-COX4): 1 (active) | phenotypically active (WPMY1-GM130-SQSTM1): 1 (active) | phenotypically active (WPMY1-TP53BP1-CLTA): 1 (active) | phenotypically active (WPMY1-TUBA1B-RELA): 1 (active)

COc1cc(/C=C/c2ccc(OC)cc2OC)cc(OC)c1
lowest phenotypically active concentration (A549-ACTB-RAB5A [1]): 3 µM | lowest phenotypically active concentration (A549-CANX-COX4 [2]): 1 µM | lowest phenotypically active concentration (A549-GM130-SQSTM1 [3]): 3 µM | lowest phenotypically active concentration (A549-TP53BP1-CLTA [4]): 1 µM | lowest phenotypically active concentration (A549-TUBA1B-RELA [5]): 3 µM | lowest phenotypically active concentration (HepG2-GM130-SQSTM1 [6]): 3 µM | phenotypically active (A549-ACTB-RAB5A [7]): 1 (active) | phenotypically active (A549-CANX-COX4 [8]): 1 (active) | phenotypically active (A549-GM130-SQSTM1 [9]): 1 (active) | phenotypically active (A549-TP53BP1-CLTA [10]): 1 (active) | phenotypically active (A549-TUBA1B-RELA [11]): 1 (active) | phenotypically active (HepG2-ACTB-RAB5A): 1 (active) | phenotypically active (HepG2-CANX-COX4): 1 (active) | phenotypically active (HepG2-GM130-SQSTM1 [12]): 1 (active) | phenotypically active (HepG2-TP53BP1-CLTA): 1 (active) | phenotypically active (HepG2-TUBA1B-RELA): 1 (active) | phenotypically active (WPMY1-CANX-COX4): 1 (active) | phenotypically active (WPMY1-GM130-SQSTM1): 1 (active) | phenotypically active (WPMY1-TP53BP1-CLTA): 1 (active) | phenotypically active (WPMY1-TUBA1B-RELA): 1 (active)

Cc1ncc(-c2ccnc(Nc3ccc(S(C)(=O)=O)cc3)n2)n1C(C)C
lowest phenotypically active concentration (A549-ACTB-RAB5A [1]): ≤ 0.3 µM | lowest phenotypically active concentration (A549-CANX-COX4 [2]): ≤ 0.3 µM | lowest phenotypically active concentration (A549-GM130-SQSTM1 [3]): ≤ 0.3 µM | lowest phenotypically active concentration (A549-TP53BP1-CLTA [4]): ≤ 0.3 µM | lowest phenotypically active concentration (A549-TUBA1B-RELA [5]): ≤ 0.3 µM | lowest phenotypically active concentration (HepG2-GM130-SQSTM1 [6]): ≤ 0.3 µM | phenotypically active (A549-ACTB-RAB5A [7]): 1 (active) | phenotypically active (A549-CANX-COX4 [8]): 1 (active) | phenotypically active (A549-GM130-SQSTM1 [9]): 1 (active) | phenotypically active (A549-TP53BP1-CLTA [10]): 1 (active) | phenotypically active (A549-TUBA1B-RELA [11]): 1 (active) | phenotypically active (HepG2-ACTB-RAB5A): 1 (active) | phenotypically active (HepG2-CANX-COX4): 1 (active) | phenotypically active (HepG2-GM130-SQSTM1 [12]): 1 (active) | phenotypically active (HepG2-TP53BP1-CLTA): 1 (active) | phenotypically active (HepG2-TUBA1B-RELA): 1 (active) | phenotypically active (WPMY1-CANX-COX4): 1 (active) | phenotypically active (WPMY1-GM130-SQSTM1): 1 (active) | phenotypically active (WPMY1-TP53BP1-CLTA): 1 (active) | phenotypically active (WPMY1-TUBA1B-RELA): 1 (active)

Nc1ccn([C@@H]2O[C@H](CO)[C@@H](O)[C@@H]2O)c(=O)n1 [cytarabine]
lowest phenotypically active concentration (A549-ACTB-RAB5A [1]): ≤ 0.3 µM | lowest phenotypically active concentration (A549-CANX-COX4 [2]): ≤ 0.3 µM | lowest phenotypically active concentration (A549-GM130-SQSTM1 [3]): ≤ 0.3 µM | lowest phenotypically active concentration (A549-TP53BP1-CLTA [4]): ≤ 0.3 µM | lowest phenotypically active concentration (A549-TUBA1B-RELA [5]): ≤ 0.3 µM | lowest phenotypically active concentration (HepG2-GM130-SQSTM1 [6]): ≤ 0.3 µM | phenotypically active (A549-ACTB-RAB5A [7]): 1 (active) | phenotypically active (A549-CANX-COX4 [8]): 1 (active) | phenotypically active (A549-GM130-SQSTM1 [9]): 1 (active) | phenotypically active (A549-TP53BP1-CLTA [10]): 1 (active) | phenotypically active (A549-TUBA1B-RELA [11]): 1 (active) | phenotypically active (HepG2-ACTB-RAB5A): 1 (active) | phenotypically active (HepG2-CANX-COX4): 1 (active) | phenotypically active (HepG2-GM130-SQSTM1 [12]): 1 (active) | phenotypically active (HepG2-TP53BP1-CLTA): 1 (active) | phenotypically active (HepG2-TUBA1B-RELA): 1 (active) | phenotypically active (WPMY1-CANX-COX4): 1 (active) | phenotypically active (WPMY1-GM130-SQSTM1): 1 (active) | phenotypically active (WPMY1-TP53BP1-CLTA): 1 (active) | phenotypically active (WPMY1-TUBA1B-RELA): 1 (active)

C[C@H]1COCCN1c1cc(C2(S(=O)(=O)C3CC3)CC2)nc(-c2ccc(NC(=S)NCCO)cc2)n1
lowest phenotypically active concentration (A549-ACTB-RAB5A [1]): ≤ 0.3 µM | lowest phenotypically active concentration (A549-CANX-COX4 [2]): ≤ 0.3 µM | lowest phenotypically active concentration (A549-GM130-SQSTM1 [3]): ≤ 0.3 µM | lowest phenotypically active concentration (A549-TP53BP1-CLTA [4]): ≤ 0.3 µM | lowest phenotypically active concentration (A549-TUBA1B-RELA [5]): ≤ 0.3 µM | lowest phenotypically active concentration (HepG2-GM130-SQSTM1 [6]): ≤ 0.3 µM | phenotypically active (A549-ACTB-RAB5A [7]): 1 (active) | phenotypically active (A549-CANX-COX4 [8]): 1 (active) | phenotypically active (A549-GM130-SQSTM1 [9]): 1 (active) | phenotypically active (A549-TP53BP1-CLTA [10]): 1 (active) | phenotypically active (A549-TUBA1B-RELA [11]): 1 (active) | phenotypically active (HepG2-ACTB-RAB5A): 1 (active) | phenotypically active (HepG2-CANX-COX4): 1 (active) | phenotypically active (HepG2-GM130-SQSTM1 [12]): 1 (active) | phenotypically active (HepG2-TP53BP1-CLTA): 1 (active) | phenotypically active (HepG2-TUBA1B-RELA): 1 (active) | phenotypically active (WPMY1-CANX-COX4): 1 (active) | phenotypically active (WPMY1-GM130-SQSTM1): 1 (active) | phenotypically active (WPMY1-TP53BP1-CLTA): 1 (active) | phenotypically active (WPMY1-TUBA1B-RELA): 1 (active)
